Screening data: PubChem BioAssay, National Center for Advancing Translational Sciences (NCATS)
DT40 TDP1 no CPT = qHTS for Inhibitors of human tyrosyl-DNA phosphodiesterase 1 (TDP1): qHTS in cells in absence of CPT; DT40 Tdp1-/- hTDP1 cells, no CPT, ATP luminescence, 48 h; Potency, µM (highest dose often 46.2 µM), for inactives: at the top dose activity change, negative = growth inhibition, usual class: inhibitors; 15% of 420,000 active; AID 686978, 2013; also: potency is read from the fitted curve at half-maximal effect; nearly all actives have a fitted effect of over 55% in size
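Readout: luminescence from CellTiter-Glo after 30 min in the dark at RT. Cells: DT40 Tdp1-/- with stable hTDP1, 400/well. Exposure: compounds alone, ≥48 hr, 37 °C.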
LDHA block = LDHA (human) enzyme inhibition; P00338; purified LDHA, NADH/diaphorase-resazurin fluorescence; hits give low values; activity change, % (values are at about 110 or 230 µM); 0.15% of 480,000 active; in the data active = activity change below about -30%; inconclusive = mostly about -25% to -30%;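 also: plate controls were DMSO wells for no effect and wells without enzyme for full effect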
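Enzyme activity of human lactate dehydrogenase 5 (2 nM; 0.06 mM NADH, 0.2 mM pyruvate, 5 min, RT) is measured via a resazurin/diaphorase fluorescence readout of residual NADH.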
RORgamma inh = inhibitors of mouse ROR gamma transcriptional activity | P51450 | Drosophila S2 Gal4-RORgamma UAS-luciferase reporter, 20 h | Potency, µM (doses to about 53.6 µM), inactives show at the highest dose activity change, negative = inhibition, actives largely listed as inhibitors | 5.4% of 310,000 active; also: potency is read from the fitted curve at half-maximal effect; nearly all actives have a fitted effect of over 60% in size
Target sequence (P51450 whole entry, looked up, the tested form may be a part): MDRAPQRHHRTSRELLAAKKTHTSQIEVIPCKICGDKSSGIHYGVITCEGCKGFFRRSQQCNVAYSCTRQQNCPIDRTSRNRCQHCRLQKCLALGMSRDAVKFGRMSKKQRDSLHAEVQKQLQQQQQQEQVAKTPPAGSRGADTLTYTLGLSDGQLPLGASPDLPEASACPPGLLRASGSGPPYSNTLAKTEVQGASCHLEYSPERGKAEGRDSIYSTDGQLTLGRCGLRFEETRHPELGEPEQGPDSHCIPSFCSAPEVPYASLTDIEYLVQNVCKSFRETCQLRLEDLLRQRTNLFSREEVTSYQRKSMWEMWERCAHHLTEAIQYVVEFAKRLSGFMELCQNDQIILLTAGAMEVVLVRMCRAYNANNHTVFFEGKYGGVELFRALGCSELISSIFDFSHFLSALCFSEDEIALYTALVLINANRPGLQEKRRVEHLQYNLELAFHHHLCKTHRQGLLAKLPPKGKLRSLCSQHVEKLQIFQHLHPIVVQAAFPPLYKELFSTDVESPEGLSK
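Stably transfected Drosophila Schneider cells are the test system, with ROR gamma fused to Gal4 and luciferase under UAS control; luminescence is read after 20 hr of 700 uM copper sulfate induction at ambient temperature.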
Gal4-VP16 FLuc = inhibits Gal4-VP16 luciferase reporter, ROR gamma counter-screen. AID 2546. 3.5% of 310,000 active. Drosophila S2 Gal4-VP16 UAS-luciferase, luminescence, 20 h. Potency, µM (series often up to 53.6 µM), for the others: top-dose activity, negative = inhibition, hits mostly inhibitors;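 also: Gal4-VP16 expression switched on by copper sulfate through the metallothionein promoter; potency is read from the fitted curve at half-maximal effect; nearly all actives have a fitted effect of over 50% in size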
IL-1B inflam inh = blocks inflammasome-driven IL-1 beta release | activity change, % at 57.5 µM | 4.7% of 360,000 active | THP-1 LPS/ATP IL-1B secretion, AlphaLISA, 16 h; hits give low values; in the data active = activity change below about -50%; inconclusive = mostly about -30% to -49%
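THP-1 cells pretreated 1 hr with compounds (up to 57.5 uM final), then stimulated with LPS (250 ng/mL final) plus ATP (1.25 mM final); secreted IL-1B measured by AlphaLISA after 16 hr, decreased signal indicating inhibition.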
TDP1 cell CPT = growth inhibition of DT40 Tdp1-/-;hTDP1 cells with camptothecin (screen for TDP1 inhibitors) | chicken DT40 Tdp1-/-;hTDP1 cells + 20 nM CPT, ATP luminescence, 48 h | Potency, µM (highest dose often 46.2 µM), inactives show at the highest dose activity change, negative = growth inhibition, actives largely listed as inhibitors | 12% of 420,000 active | AID 686979; also: potency is read from the fitted curve at half-maximal effect; nearly all actives have a fitted effect of over 55% in size
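Cell growth measured by CellTiter-Glo luminescence after a minimum 48 h, 37 C compound exposure with 20 nM CPT in Tdp1-knockout DT40 cells stably expressing hTDP1, seeded 400/well; qHTS titration format.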
The depositor's hits bear a star; ? = inconclusive; nt = not tested or not shown. An excerpt weighted towards active compounds, which were near 18% of everything screened. Unless noted, calls follow the shape of the dose curve; as a rule, active = well fitted curve in the direction sought with a large enough effect; inconclusive = small, poorly fitted or top-dose-only effect, or another doubt; inactive = no such curve, though single readings can be large; an effect the other way counts as inactive or inconclusive. Unless noted, % is scaled to controls: 0 for no effect and ±100 for the full control effect.

SMILES | DT40 TDP1 no CPT | LDHA block | RORgamma inh | Gal4-VP16 FLuc | IL-1B inflam inh | TDP1 cell CPT
Cc1ccc(CN(CCN(C)C)C(=O)c2cccc(C#N)c2)o1 | nt | 0 | nt | nt | nt | nt
CCc1nnc(NC(=O)CSc2nc(C)c3c(c2C#N)CCCC3)s1 | 18µM* | -7 | ? | ? | 0 | 18µM*
CC(=O)/C(C#N)=C1\NC(=O)C(Cc2cc(Cl)ccc2Cl)S1 (stereo unspecified) | 3.3µM* | -1 | 27% | -8% | 0 | ?
CCn1c(SCc2ccc(F)cc2Cl)nnc1-c1nonc1NC(C)=O | 18µM* | 1 | nt | nt | nt | 16µM*
O=C(NCc1cccc(C(F)(F)F)c1)c1ccc2sc([C@@H]3O[C@H](CO)[C@@H](O)[C@H]3O)nc2c1 | ? | -15 | nt | nt | 12 | ?
COc1ccc2[nH]c(C)c(CCNC(=S)Nc3ccccc3C)c2c1 | ? | -3 | ? | ? | -10 | 18µM*
COc1cc(C2NC(=O)c3ccccc3O2)cc(OC)c1OC (stereo unspecified) | -5% | 0 | -21% | 1% | 20 | -14%
O=C(Nc1ccc2c(c1)OCCO2)c1cc2ccccc2o1 | ? | -5 | -37% | ? | -68* | -29%
O=C(NCc1ccccn1)c1ccccc1Nc1ccccc1 | nt | -3 | nt | nt | nt | nt
CC(=O)/C(=N\Nc1ccccc1)Sc1cccc2cccnc12 | -12% | -9 | 14µM* | ? | -6 | 18%
Cc1cccc(Cn2c(CNS(=O)(=O)c3ccc(C(C)C)cc3)nc3cccnc32)c1 | 15µM* | -9 | nt | nt | nt | ?
C[C@@H]1CN([C@@H](C)CO)C(=O)Cc2cc(NC(=O)Nc3cccc4ccccc34)ccc2O[C@@H]1CN(C)S(C)(=O)=O | -28% | 11 | nt | nt | 28 | ?
O=c1c2cn[nH]c2nc(SCc2cccc(Br)c2)n1-c1ccc(Cl)cc1 | ? | -2 | nt | nt | nt | ?
Cc1ccc(CCNC(=O)CCCn2nc(C)c3c(C)n(-c4ccccc4)nc3c2=O)cc1 | 21µM* | -5 | nt | nt | nt | 21µM*
CC(=O)N1CCN(c2oc(/C=C/c3ccccc3)nc2C#N)CC1 | nt | 1 | nt | nt | nt | nt
O=C(OCc1ccccc1)N1CCC2CC1c1c(-c3ccc(C(F)(F)F)cc3)cccc12 (stereo unspecified) | ? | 5 | nt | nt | -19 | 16µM*
CN(Cc1ccccc1)C(=O)c1[nH]cnc1C(=O)N[C@@H](Cc1ccccc1)C(=O)OCc1ccccc1 | ? | -15 | 10µM* | 10µM* | 9 | ?
Cc1ccc(SC/C(O)=C(\C#N)c2nc3ccccc3n2C)cc1 | ? | -1 | 7.9µM* | 6.3µM* | -16 | ?
O=C(CSc1nnc2sc3ccccc3n12)NCc1ccco1 | 13µM* | -1 | 9% | 0% | 31 | ?
Cc1n[nH]c(C)c1S(=O)(=O)Nc1ncn(Cc2ccc(Cl)c(Cl)c2)n1 | nt | 4 | nt | nt | nt | nt
O=C(N/N=C/c1cn(-c2ccccc2)nc1-c1cc2ccccc2o1)c1c[nH]c2ccccc12 | 4.6µM* | -8 | ? | -1% | -60* | ?
Cc1cc(OCc2cc(C(=O)NC(C)c3cnn(C)c3)no2)cc(C)c1Cl (stereo unspecified) | 16µM* | 4 | nt | nt | -9 | 18µM*
COC(=O)CNC(=O)c1cc(C)ccc1C | nt | -2 | nt | nt | nt | nt
Cc1cccc(/C=N/NC(=O)c2cccc(Cl)c2)n1 | 16µM* | -1 | 7.1µM* | 11µM* | -21 | ?
COc1ccccc1NC(=O)c1ccc(-c2nc(COc3ccc(C)cc3)c(C)o2)cc1 | 18µM* | -8 | nt | nt | nt | 21µM*
SMILES | DT40 TDP1 no CPT | LDHA block | RORgamma inh | Gal4-VP16 FLuc | IL-1B inflam inh | TDP1 cell CPT
COc1ccc(C(=O)NC23CC4CC(CC(C4)C2)C3)cc1 | -10% | -4 | 9% | 6% | 2 | -3%
COc1ccc(NC(=O)CCc2c[nH]c3ccccc23)cc1OC | nt | 0 | nt | nt | nt | nt
COc1ccc(S(=O)(=O)Nc2nc3ccccc3nc2NCCC(C)C)cc1 | nt | 2 | nt | nt | nt | nt
O=C(NC1CCCc2ccccc21)c1ccc2c(c1)sc1nc(-c3ccc(F)cc3)cn12 (stereo unspecified) | ? | -3 | nt | nt | nt | ?
CN1C(C(=O)NCC2CC2)CC2Cn3c(nc4cc(Cl)c(Cl)cc43)C21 (stereo unspecified) | -18% | 3 | 19% | 0% | 6 | -17%
CCN(CC)S(=O)(=O)c1cccc(-c2cn3cccnc3n2)c1 | -12% | -13 | 14% | -3% | 32 | -1%
Cc1cc2nc(C3CCCN(C(=S)Nc4ccccc4)C3)[nH]c2cc1C (stereo unspecified) | ? | -8 | 13µM* | ? | 60 | ?
O=C(NCC(=O)N1CCCC1)C(=O)Nc1cccc2[nH]ccc12 | nt | -2 | nt | nt | nt | nt
O=C(/C=C/c1ccccc1)NC(NC(=S)Nc1cccc(O)c1)C(Cl)(Cl)Cl (stereo unspecified) | 18µM* | ? | 8% | ? | -117* | ?
COC(=O)c1ccc(C23CC4(C2)[C@H](CN(Cc2ccc(C(F)(F)F)cc2)[C@@H]4c2ccccc2)C3c2ccc(Cl)nc2)cc1 (stereo partly specified) | 10µM* | -4 | -21% | 0% | 0 | 9.2µM*
O=[N+]([O-])c1ccc(NN=Cc2cc(Br)ccc2O)nc1 | 1.3µM* | -6 | nt | nt | 105 | 2.6µM*
N#Cc1c(-c2cccnc2)c2c([nH]c1=S)CCCC2 | -18% | 12 | 11µM* | -26% | 27 | -10%
COc1ccc(-c2c(-c3cc(OC)cc(OC)c3)n(C)c3ccc(-c4ccc(N(C)C)nc4)cc23)cc1 | 18µM* | -3 | nt | nt | 39 | 21µM*
Cn1c(=O)c2nc(-c3ccccc3)c(-c3ccccc3)nc2n(C)c1=O | 21µM* | -5 | nt | nt | -1 | ?
Cc1csc(NC(=O)[C@@H](NC(=O)c2ccccc2)C(C)C)n1 | 8.2µM* | -7 | 11% | -1% | 16 | ?
CCNc1c(NS(=O)(=O)c2ccc(OCC)cc2)c(=O)oc2ccccc12 | nt | -1 | nt | nt | nt | nt
COC(=O)c1sc(NC(=O)COc2ccc(C)cc2C)nc1C | nt | 4 | nt | nt | nt | nt
CCCn1c(=N)n(CC(O)COc2cccc(C)c2)c2ccccc21 (stereo unspecified) | 15µM* | -4 | 32% | -12% | ? | 16µM*
CCn1nc(C(=O)Nc2cc(Cl)ccc2Oc2ccc(OC)cc2)c2ccccc2c1=O | nt | 8 | nt | nt | nt | nt
COc1ccc(CCC(=O)NCCc2ccc(Cl)cc2)cc1 | -11% | -6 | -7% | 3% | -24 | -1%
CCN1CCC(O)C(C)C1C (stereo unspecified) | nt | -1 | nt | nt | nt | nt
COc1ccc(-c2cc(-c3ccccc3)nc(SCC(=O)Nc3nccs3)c2C#N)cc1 | 8.2µM* | -5 | -39% | -3% | 68 | ?
COc1ccc(NC(=S)NC(NC(=O)c2cccc(C)c2)C(Cl)(Cl)Cl)c([N+](=O)[O-])c1 (stereo unspecified) | ? | -7 | -3% | -5% | -10 | ?
CNCCOc1ccc(Cl)c(Cl)c1 | 16µM* | ? | 11% | -4% | -24 | ?
Cc1cccc(NC(=O)c2cccc3c2-c2ccccc2C3=O)n1 | 16µM* | -3 | 20% | 4% | 5 | ?
